This is part of a sample that, as a whole, favours compounds with a hit. Of some 83,000 tested, about 20% had one in any assay.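 Compound tested at a single concentration for 48 hours in 96-well plates; a percent growth value below 10 was scored as active.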 Unmarked numbers belong to inactive results. Activity calls are given as the source filed them.
Each compound was assayed on CCRF-CEM leukemia (assay: NCI-60 one-dose screen, 48 h (100 = growth as untreated, 0 = no growth, -100 = all killed)). Settings: 10 µM unless noted.
Compound CC(=O)OC[C@]12CCC(C)(C)C[C@H]1[C@@]1(O)[C@H](O)C[C@@H]3[C@@]4(C)CCCNC(C)(C)[C@@H]4CC[C@@]3(C)[C@]1(C)CC2 has a growth of 102%.
COC(C(=O)[C@@H](O)[C@@H](C)O)[C@@H]1Cc2cc3cc(O[C@H]4C[C@@H](O[C@H]5C[C@@H](O)[C@H](O)C(C)O5)[C@H](O)C(C)O4)cc(O)c3c(O)c2C(=O)[C@H]1O[C@H]1C[C@@H](O[C@H]2C[C@@H](O[C@H]3C[C@@H](OC)[C@H](O)C(C)O3)[C@@H](O)C(C)O2)[C@H](O)C(C)O1 (some centres undefined) showed a growth of 68.9%.
O=C1CNC(c2ccccc2)C(c2ccccc2)N1 (centres undefined) was tested, and the growth was 69.9%.
In the case of CCc1n(Cc2ccc3ccccc3c2)cc[n+]1Cc1ccc2ccccc2c1, the growth is reported as 11.4%.
For O=C(/C=C/c1ccc(Cl)cc1)c1cccc(Nc2nc(Nc3ccccc3)nc(Nc3ccccc3)n2)c1, the growth was 76.2%.
C=C1C(=O)O[C@H]2[C@H]1CC/C(COC(=O)NCc1cc[nH]c1)=C\CC[C@@]1(C)O[C@@H]21 was tested, and the growth was -15.9% (active).
CN1CCN(C(=O)c2ccc(NC(=O)Nc3ccc(-c4nc(N5CCOCC5)c5cccn5n4)cc3)cc2)CC1 was tested, and the growth was 16.9%.
With O=C1c2cccnc2C(=O)c2c1c(C(=O)NCCn1ccnc1)c1ccccn21 the growth was 11.8%.
Cc1nn(-c2ccccc2)c(Oc2ccccn2)c1-c1nc2ccccc2s1 was tested, and the growth was 102%.
Compound CCN(CC)c1nc(SCc2ccccc2Cl)ncc1C has a growth of 92.7%.
For COc1cc(-c2nc3cc(Cl)c(Cl)cc3[nH]2)ccc1OCC(=O)N=Nc1c(O)[nH]c2ccc([N+](=O)[O-])cc12, the growth was 21.6%.
Work on Brc1c2c(c(Br)c3ccccc13)CCCC2 yielded a growth of 96.5%.
CC1(C)CC2=C3C=C[C@@H]4[C@@]5(C)CCC(=O)C(C)(C)[C@@H]5CC[C@@]4(C)[C@]3(C)CC[C@@]2(C(=O)O)CC1=O was tested, and the growth was 58%.
O=S(=O)(NCCNc1nccc(-c2c(-c3cccc(F)c3)nc3occn23)n1)c1ccc(Br)cc1 showed a growth of 60.3%.
In the case of COc1ccc(-c2cc(-c3ccc(Cl)cc3)c(C#N)c(=O)n2CCCCC(=O)Nc2ccccc2N)cc1, the growth is reported as 42.5%.
COc1ccc2c3c([nH]c2c1)C(=O)c1nc(C)ccc1C3=O was tested, and the growth was 53.2%.
Compound Cc1c(-n2nnc(-c3nc4ccccc4s3)c2N)c(=O)n(-c2ccccc2)n1C has a growth of 107%.
With COc1ccc(/C=C2\COc3ccc(O)c(O)c3C2=O)cc1 the growth was 7.73% (active).
In the case of O=C1c2cccnc2C(=O)c2c1c(C(=O)NCCCN1CCCCC1)c1ccccn21, the growth is reported as -25.6% (active).
With Cc1ccc(CNc2ccc(Cl)cc2NCc2ccc(C)c(O)c2)cc1O the growth was 9.13% (active).
Compound Cc1ccc(Sc2nnc(/N=C3\C(=O)Nc4ccccc43)s2)cc1 has a growth of 93.4%.
O=C(Cn1cc(CN2CCCCCC2)nn1)Nc1ccc2c(ccn2Cc2ccccc2)c1 was tested, and the growth was 1.87% (active).
With Cc1noc(C)c1C(=O)OCc1coc2ccccc2c1=O the growth was 24.2%.
S=C1CCSC(=S)N1CCCN1C(=S)CCSC1=S was tested, and the growth was 16.7%.
Oc1ccc(CCn2c(O)c(/C=C3\CN=c4ccccc4=N3)sc2=S)cc1 was tested, and the growth was 7.79% (active).
In the case of COc1ccc(-c2nnc3n(C)c(=O)c4ccccc4n23)cc1N, the growth is reported as 18.5%.
Cn1cccc1C(=O)C1C(c2cccc([N+](=O)[O-])c2)C2C3CCCCC3CN2C12C(=O)Nc1ccc(Cl)cc12 (centres undefined) showed a growth of 58.6%.
In the case of CCOC(=O)C#Cc1c(C(=O)OCC)nnn1[C@@H]1O[C@H](CO)[C@H]2OC3(CCCCC3)O[C@H]21, the growth is reported as 6.89% (active).
With O=[N+]([O-])c1ccc(N/N=C(/C(=N/Nc2ccc([N+](=O)[O-])cc2)c2ccccc2)c2ccccc2)cc1 the growth was 90.9%.
N#Cc1c(-c2ccccc2)cc(-c2ccccc2)n(CCCCCC(=O)Nc2ccccc2N)c1=O was tested, and the growth was 6.3% (active).
For CC1(c2ccccc2O)NN=C(/N=C/c2cccc([N+](=O)[O-])c2)N1C(Cc1c[nH]c2ccccc12)C(=O)O (centres undefined), the growth was 81.9%.
O=C(OCc1ccc2c(Cl)cc(Cl)c(O)c2n1)n1cncn1 gave a growth of 24.2%.
Work on Clc1ccc(CNc2c3ccccc3nc3ccccc23)cc1 yielded a growth of 30.2%.
CCSc1nc(NC)c2cc(-c3ccc(C(F)(F)F)cc3)ccc2n1 showed a growth of 95.6%.
Compound CCCCCCCCCCCCCCCCCCOc1ccccc1CC(=O)OCC[N+]1(C)CCCC1 has a growth of 19.8%.
Work on O=C(c1ccc(-c2ccccc2)cc1)c1ccc([N+](=O)[O-])cc1 yielded a growth of 89%.
With O=C1Nc2ccccc2/C1=C\c1nc(-c2ccccc2F)n2ccccc12 the growth was 79%.
With O=C(OCc1ccc2cccc(O)c2n1)N1CCN(C(=O)c2cc3cc(F)ccc3[nH]2)CC1 the growth was 3.76% (active).
Compound O=C(NNc1nccc(Nc2ccc(S(=O)(=O)Nc3ccncc3)cc2)n1)c1ccccc1 has a growth of 111%.

Reference: PubChem BioAssay (NCI)
